# Results reported in the supplement of paper PMC8728848.
# About 410 targets per protein were measured; listed, in parts, are those with the strongest signals and a random draw of the rest.
# B1: PX9961Q-bfa-504-27-504 (Bacteroides fragilis) (protein)
# chain: NDWLDRKPADGIPSEDAITNYNDALTARTGMYDGIQGNSNATSYYGARMFYYGDVRADDMQARTQGMRSSSCYEMLYTVDDAPNMWNIPYNVIRRANRLIEAINEKKVTDATEAQIGKIYSEALVVRALVHFDLVRIYGMPYTADNGASLGVPVIVKPLERNDLPSRNTVAEVYTQVITDLTDAINSGYLAKDQTPGYINEWAAKALLTRVYLTKGDNENALKVAEDIITNSPYKLWTNEEYVNAWYKSNGAHTNEMIFEVVNASNDDWTDRNGIAYLLNENGYADAIVTKSFMNMLSQDPKDVRIGMVLPAQYDKDLQEEYGDAKIFINKFPADKDDVGEMRLNNLPLLRLSEVYLSAAEAAAKLGGHQDKAAKYLNEIVQRANPEAKAISEADATVERIILERRKEMIGEGQRYFDALRNNETIVRYKDEGDKGYHYSLIKESQSFDRTYFRAILPIPVDETNVNPNLRAQQNPGY
# Assays:
# Test in all cases: glycan array binding signal (z-score within array); higher = stronger binding
# Conditions in all cases: glycan notation: IUPAC condensed, linker removed
# [1] = target: GlcA3S(b1-3)Gal(b1-4)GlcNAc(b1-3)Gal(b1-4)Glc
# Method in brief: (§1)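 Negative Z-scores can be read as non-binding. The Z-score is calculated within each array and then averaged across arrays of one protein sequence at different concentrations or buffers and across linkers. Arrays, 3228 in all, were curated from the Consortium for Functional Glycomics database and kept only where the protein sequence was available.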
# [2] = target: GlcNAc(b1-3)Gal(b1-4)GlcNAc
# Method in brief: as §1
# [3] = target: GlcNAc(b1-3)Gal(b1-4)GlcNAc(b1-3)Gal(b1-4)GlcNAc(b1-3)Gal(b1-4)GlcNAc(b1-2)Man(a1-3)[GlcNAc(b1-3)Gal(b1-4)GlcNAc(b1-3)Gal(b1-4)GlcNAc(b1-3)Gal(b1-4)GlcNAc(b1-2)Man(a1-6)]Man(b1-4)GlcNAc(b1-4)[Fuc(a1-6)]GlcNAc
# Method in brief: as §1
# GlcNAc(b1-3)Man = target: GlcNAc(b1-3)Man
# Method in brief: as §1
# [4] = target: GlcNAc(b1-4)Gal(b1-4)GlcNAc
# Method in brief: as §1
# [5] = target: GlcNAc(b1-4)GlcNAc(b1-4)GlcNAc(b1-4)GlcNAc(b1-4)GlcNAc(b1-4)GlcNAc
# Method in brief: as §1
# GlcNAc(b1-6)GalNAc = target: GlcNAc(b1-6)GalNAc
# Method in brief: as §1
# [6] = target: Man(a1-2)Man(a1-2)Man(a1-6)[Man(a1-3)]Man
# Method in brief: as §1
# [7] = target: Man(a1-3)[Man(a1-6)]Man(a1-6)[Man(a1-3)]Man
# Method in brief: as §1
# Man(a1-6)Man = target: Man(a1-6)Man
# Method in brief: as §1
# [8] = target: Neu5Ac(a2-3)Gal(b1-4)GlcNAc(b1-2)[Neu5Ac(a2-3)Gal(b1-4)GlcNAc(b1-6)]Man(a1-6)[Neu5Ac(a2-3)Gal(b1-4)GlcNAc(b1-2)Man(a1-3)][GlcNAc(b1-4)]Man(b1-4)GlcNAc(b1-4)GlcNAc
# Method in brief: as §1
# [9] = target: Neu5Ac(a2-6)Gal(b1-3)GlcNAc(b1-3)[Gal(b1-4)GlcNAc(b1-6)]Gal(b1-4)Glc
# Method in brief: as §1
# [10] = target: Neu5Ac(a2-6)Gal(b1-4)GlcNAc
# Method in brief: as §1
# [11] = target: Neu5Ac(a2-6)Gal(b1-4)GlcNAc(b1-2)Man(a1-6)[GlcNAc(b1-2)Man(a1-3)]Man(b1-4)GlcNAc(b1-4)GlcNAc
# Method in brief: as §1
# [12] = target: Neu5Ac(a2-6)Gal(b1-4)GlcNAc(b1-2)[Neu5Ac(a2-6)Gal(b1-4)GlcNAc(b1-4)]Man(a1-3)[GlcNAc(b1-4)][Neu5Ac(a2-6)Gal(b1-4)GlcNAc(b1-2)[Neu5Ac(a2-6)Gal(b1-4)GlcNAc(b1-6)]Man(a1-6)]Man(b1-4)GlcNAc(b1-4)GlcNAc
# Method in brief: as §1
# [13] = target: Neu5Ac(a2-6)Gal(b1-4)GlcNAc(b1-3)Gal(b1-4)GlcNAc(b1-3)GalNAc
# Method in brief: as §1
# [14] = target: Neu5Ac(a2-6)Gal(b1-4)GlcNAc(b1-3)GalNAc
# Method in brief: as §1
# Neu5Gc(a2-6)GalNAc = target: Neu5Gc(a2-6)GalNAc
# Method in brief: as §1
binder,measurement,setting,value
B1,glycan array binding signal (z-score),[1],-1.22
same,glycan array binding signal (z-score),[2],-0.27
same,glycan array binding signal (z-score),[3],2.65
same,glycan array binding signal (z-score),GlcNAc(b1-3)Man,0.083
same,glycan array binding signal (z-score),[4],-0.752
same,glycan array binding signal (z-score),[5],-0.594
same,glycan array binding signal (z-score),GlcNAc(b1-6)GalNAc,0.361
same,glycan array binding signal (z-score),[6],0.712
same,glycan array binding signal (z-score),[7],0.661
same,glycan array binding signal (z-score),Man(a1-6)Man,-0.352
same,glycan array binding signal (z-score),[8],0.676
same,glycan array binding signal (z-score),[9],6.14
same,glycan array binding signal (z-score),[10],-0.355
same,glycan array binding signal (z-score),[11],-0.638
same,glycan array binding signal (z-score),[12],2.53
same,glycan array binding signal (z-score),[13],-0.164
same,glycan array binding signal (z-score),[14],-0.107
same,glycan array binding signal (z-score),Neu5Gc(a2-6)GalNAc,0.187
